Source: PubChem BioAssay (EPA / NIEHS)
Inconclusive results are not listed. A structure can be active in one record and inactive in another. Activity calls are given as the source filed them. The calls were made as follows: active = hit-call score of the fitted dose curve at least 0.9, where 1 is the maximum; inconclusive = response in the unintended direction; inactive = score below 0.9.

Assay: TOX21_p53_BLA_p2_viability: Viability Assessment in the Tox21 HCT-116 p53 Agonism Beta-lactamase Assay, Phase 2 (AID 2283591);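 also: compound exposure lasted 16 h at 37 °C; actives lower the ATP signal meaning cytotoxicity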
Description: TOX21_p53_BLA_p2 is a cell-based, single-readout assay that uses HCT116, a human intestinal cell line, […] in a 1536-well plate.TOX21_p53_BLA_p2_viability is an assay readout measuring cellular ATP content and detected with CellTiter-Glo Luciferase-coupled ATP quantitation.TOX21_p53_BLA_p2_viability used a type of viability reporter where loss-of-signal activity can be used to understand changes in the cell viability. Furthermore, this assay endpoint can be referred to as a secondary readout, because this assay has produced multiple assay endpoints where this one serves a viability function. To generalize the intended target to other relatable targets, this assay endpoint is annotated to the cell cycle intended target family, where the subfamily is cytotoxicity.
Thawing Method: Place 14 mL of pre-warmed thaw medium into a 15 mL of conical tub. Remove the vial of cells to be thawed from liquid nitrogen and thaw rapidly by placing at 37C in a water bath with gentle agitation for 1-2 minutes. Decontaminate the vial by wiping with 70% ethanol before opening in a biological safety cabinet. Transfer the vial contents drop-wise into 14 mL of thaw medium in a sterile 15-mL conical tub. Centrifuge cells at 900 rpm for 4 minutes and resuspend in thaw medium. Transfer contents to the T75 tissue culture flask containing Thaw Medium and place flask in a humidified 37C/5% CO2 incubator. Switch to growth medium at first passage.Propagation Method: Aspirate medium, rinse once in DPBS, add 0.25% Trypsin/EDTA and swirl to coat the cell evenly. Add an equal volume of Growth Medium to inactivate Trypsin after 2-3 minutes incubation at 37C. Centrifuge cells at 900 rpm for 4 minutes and resuspend in growth medium. Cell should be passage or fed at least twice a week.Assay Protocol: Harvest cells from culture in growth medium and resuspend in assay medium. 2.2 Dispense 4000 cells/5 uL/well into 1536-well black/clear bottom plates using a Multidrop dispenser. After the cells were incubated at 37C for 5 hours, 23 nL of compounds dissolved in DMSO were transferred to the assay plate by a PinTool resulting in a 217-fold dilution. Incubate the plates for 16 hours at 37C, 5% CO2. Add 1 uL of 6X LiveBLAzer FRET B/G (CCF4-AM) Substrate Mixture to each well using a BioRAPTR dispenser and incubate the plates at room temperature for 2 hours. Measure fluorescence intensity at 460 and 530 nm emission and 405 nm excitation by an Envision detector. Data is expressed as the ratio of 460nm/530nm emissions. Add 4 uL of Cell-titer Glo to each well using BioRAPTR and incubate the plates at room temperature for […]. For cell viability readout that measures cytotoxicity, 4 ul/well of CellTiter-Glo reagent was added into the assay plates using a Flying Reagent Dispenser. After 30 min incubation at room temperature, the luminescence intensity in the plates was measured using a ViewLux plate reader.

Question: With O=S(=O)(O)c1ccc(O)c2ncccc12 as the molecule, how does the outcome read?
Answer: inactive

Question: For C=C(C)[C@@H]1CC[C@@H](C)C[C@@H]1O, which outcome is on record?
Answer: inactive

Question: With CCCCC(CC)COCCC#N (stereo not given) as the molecule, how does the outcome read?
Answer: inactive

Question: Which outcome does the source give for C[Si](O[Si](C)(C)C)O[Si](C)(C)C here?
Answer: inactive

Question: Which outcome does the source give for CN(C)CCCN here?
Answer: inactive

Question: With CN(CCOc1ccc(CC2SC(=O)NC2=O)cc1)c1ccccn1 (stereo not given) as the molecule, how does the outcome read?
Answer: inactive

Question: Which outcome does the source give for c1cc(C(c2ccc(OCC3CO3)cc2)c2ccc(OCC3CO3)cc2)ccc1OCC1CO1 (stereo not given) here?
Answer: inactive

Question: For CO[Si](C)(OC)c1ccccc1, which outcome is on record?
Answer: inactive

Question: With CCCCCCCCCCN as the molecule, how does the outcome read?
Answer: inactive

Question: Which outcome does the source give for CCCCc1ccc(N)cc1 here?
Answer: inactive

Question: With c1ccc(CCCc2ccccn2)cc1 as the molecule, how does the outcome read?
Answer: inactive

Question: For CCCc1c(OCCCOc2ccc(OCC(=O)O)cc2)ccc(C(C)=O)c1O, which AC50 is on record?
Answer: 57 µM (active)

Question: With CCOc1ccccc1OCC as the molecule, how does the outcome read?
Answer: inactive

Question: Which outcome does the source give for CCCC(=O)C(C)=O here?
Answer: inactive

Question: Which outcome does the source give for CCCCCNCCCCC here?
Answer: inactive

Question: For O=P(c1ccccc1)(c1ccccc1)c1ccccc1, which outcome is on record?
Answer: inactive

Question: Which outcome does the source give for CCCCNC(=O)NS(=O)(=O)c1ccc(C)cc1 here?
Answer: inactive

Question: Which outcome does the source give for O=C(O)c1ccc([N+](=O)[O-])cc1 here?
Answer: inactive

Question: With CCCCCCCCCCCCCCCC(=O)O as the molecule, how does the outcome read?
Answer: inactive

Question: Which outcome does the source give for O=c1[nH]nnc2ccccc12 here?
Answer: inactive

Question: Which outcome does the source give for NCCCCCCN here?
Answer: inactive

Question: Which outcome does the source give for O=C1CCCCCCCCCCCCCCO1 here?
Answer: inactive

Question: For CC(C)=CCC/C(C)=C/COC=O, which outcome is on record?
Answer: inactive

Question: With C=CC(=O)OCCn1c(=O)n(CCOC(=O)C=C)c(=O)n(CCOC(=O)C=C)c1=O as the molecule, how does the AC50 read?
Answer: 46.1 µM (active)

Question: For O=c1[nH]c(=O)n([C@H]2CCCO2)cc1F, which outcome is on record?
Answer: inactive

Question: For CC(=O)OCc1ccc2c(c1)OCO2, which outcome is on record?
Answer: inactive

Question: For CCCCCCOC(=O)CC, which outcome is on record?
Answer: inactive

Question: Which outcome does the source give for O=c1cc(-c2ccccc2)oc2cc(O)cc(O)c12 here?
Answer: inactive

Question: For CCCCO, which outcome is on record?
Answer: inactive

Question: For Cc1cc(C2(c3cc(C)c(O)cc3C)OS(=O)(=O)c3ccccc32)c(C)cc1O, which outcome is on record?
Answer: inactive

Question: With CC1(C)[C@@H]2CC[C@@]1(C)[C@H](O)C2 as the molecule, how does the outcome read?
Answer: inactive

Question: For CC(C)c1cccc(O)c1, which outcome is on record?
Answer: inactive

Question: With O=C(O)CCCCC1CCSS1 (stereo not given) as the molecule, how does the outcome read?
Answer: inactive

Question: Which outcome does the source give for CC(C)(C)c1cc(CCC(=O)NN)cc(C(C)(C)C)c1O here?
Answer: inactive

Question: Which outcome does the source give for CC(=O)C(=O)O here?
Answer: inactive

Question: For CCCCCCCCCCCCCOS(=O)(=O)O, which AC50 is on record?
Answer: 82.4 µM (active)

Question: With CCCCC/C=C/C=C/C=O as the molecule, how does the outcome read?
Answer: inactive

Question: And the AC50?
Answer: 62.9 µM (active)

Question: For CNCCCC12CCC(c3ccccc31)c1ccccc12, which outcome is on record?
Answer: inactive

Question: What about the AC50 of the same molecule?
Answer: 64.5 µM (active)
